Read-outs that look alike come from different tables or passages of the source. About 60 (2%) of roughly 3,300 compounds showed an effect of 50% or more. The entries come from a sample that favours strong results as a whole.
Test system: HCoV-OC43
Parameters: species or system RD; HTS, protection from HCoV-OC43 induced cell death, luminescent cell viability (CellCounting-Lite 2.0), inhibition rate
Settings: 24 h post infection, 1 h compound pre-incubation, 10 µM, inhibitor

Compound	OC43 Inhibition rate [%]	OC43 Inhibition rate (OC43 Inhibition rate, 24 h) [%]
C[C@H](CCC(=O)NCCS(=O)(=O)O)[C@H]1CC[C@H]2[C@@H]3C[C@H](O)[C@@H]4C[C@H](O)CC[C@]4(C)[C@H]3CC[C@]12C [Taurohyodeoxycholic acid]	-1.1	
COc1cccc(O)c1C(=O)O [2-Hydroxy-6-methoxybenzoic acid]	0	
CCCCCCC/C=C\C(=O)O [(Z)-2-Decenoic acid]	29.5	
CC(C)=CCC1C(=O)C(C(=O)CC(C)C)=C(O)C(O)(CC=C(C)C)C1=O (centres unmarked) [Humulone]	-1	
Oc1ccc(O)c(O)c1 [1,2,4-Trihydroxybenzene]	-0.2	
COc1c2c(cc3oc(C)cc(=O)c13)OC(C(C)(C)O[C@@H]1O[C@H](CO)[C@@H](O)[C@H](O)[C@H]1O)C2 (some centres unmarked) [5-O-Methylvisammioside]	0.3	
C=C(C)[C@H](C)c1cc(/C=C/C(=O)c2ccc(O)cc2)c(OC)cc1O [Licochalcone E]	55.6	
COc1cc(O)ccc1/C=C/C(=O)c1ccc(O)cc1 [Echinatin]	46.1	
COc1c(/C=C/C(=O)c2ccc(O)cc2)ccc(O)c1O [Licochalcone B]	45.6	
O=C1C[C@@H](c2ccc(O[C@@H]3O[C@H](CO)[C@@H](O)[C@H](O)[C@H]3O)cc2)Oc2cc(O[C@@H]3OC[C@](O)(CO)[C@H]3O)ccc21 [Liguiritigenin-7-O-D-apiosyl-4'-O-D-glucoside]	1.2	
CCC(O)C(=O)O (centres unmarked) [Sodium 2-hydroxybutanoate]	-6	
C[C@@H]1CC[C@]2(C(=O)O[C@@H]3O[C@H](CO)[C@@H](O)[C@H](O)[C@H]3O)CC[C@]3(C)C(=CC[C@@H]4[C@@]5(C)C[C@@H](O)[C@H](O)C(C)(C)[C@@H]5CC[C@]43C)[C@@H]2[C@]1(C)O [Rosamultin]	1	
CC(C)=C[C@@H]1CO[C@]23C[C@]4(CO2)[C@H](CC[C@@H]2[C@@]5(C)CC[C@H](O[C@@H]6OC[C@H](O)[C@H](O[C@@H]7O[C@H](COS(=O)(=O)O)[C@@H](O)[C@H](O)[C@H]7O)[C@H]6O[C@@H]6O[C@@H](CO)[C@H](O)[C@H]6O)C(C)(C)[C@@H]5CC[C@]24C)[C@H]3[C@@]1(C)O [Bacopaside I]	0.8	
O=C1NCN(c2ccccc2)C12CCN(CCCOc1ccc(F)cc1)CC2 [Spiramide]	69.6	
CC(=O)O[C@]12CCC(C(=O)O)=CC[C@]13CC[C@H]2[C@@](C)(/C=C/C=C(\C)C(=O)O)OC3=O [Pseudolaric Acid C2]	3.3	
Cn1cncc1C[C@H](N)C(=O)O [3-Methyl-L-histidine]	-5.7	
CC[C@@H](C)O [(R)-(-)-2-Butanol]	0.1	
CC(=O)N[C@@H](CCCCN)C(=O)O [Acetyl-L-lysine]	-0.1	
COc1cc2c(cc1OC)[C@@H](Cc1ccc(O)c(Oc3cc4c(cc3OC)CCN(C)[C@@H]4Cc3ccc(O)cc3)c1)N(C)CC2 [Liensinine]		54.6
COc1cc2c(cc1OC)[C@@H](Cc1ccc(O)c(Oc3cc4c(cc3OC)CCN(C)[C@@H]4Cc3ccc(O)cc3)c1)N(C)CC2 [Liensinine (perchlorate)]		0.4
COc1cc2c(cc1OC)[C@@H](Cc1ccc(O)c(Oc3cc4c(cc3OC)CCN(C)[C@@H]4Cc3ccc(O)cc3)c1)N(C)CC2 [Liensinine (Diperchlorate)]		24.8
CCCCCCCC/C=C/CCCCCCCC(=O)O [Elaidic acid]	-0.4	
O=C(/C=C/c1ccc(O)c(O)c1)O[C@@H]1[C@H](O)C[C@@](O)(C(=O)O)C[C@H]1OC(=O)/C=C/c1ccc(O)c(O)c1 [4,5-Dicaffeoylquinic acid]	-0.7	
C=C1[C@H](OC(=O)/C=C(\C)CC)C[C@@H](C(C)C)[C@@H]2[C@@H]([C@@H](C)OC(C)=O)C(=O)C[C@@H]12 [Tussilagone]	60.7	
O=C(/C=C/C=C/c1ccccc1)CCc1ccccc1 [Alnustone]	1.1	
C[C@@H]1O[C@@H](Oc2cc(O)c3c(=O)c(O)c(-c4ccc(O)cc4)oc3c2O)[C@H](O)[C@H](O)[C@H]1O [Rhodionin]	0.2	
CCCCCCCCCCCCCCCCCCCCCCCCCCCC(=O)O [Octacosanoic acid]	-0.6	

Compound	OC43 Inhibition rate [%]	OC43 Inhibition rate (OC43 Inhibition rate, 24 h) [%]
C[C@@H]1O[C@@H](O[C@H]2[C@H](OC(=O)[C@]34CCC(C)(C)C[C@H]3C3=CC[C@@H]5[C@@]6(C)C[C@H](O)[C@@H]7O[C@@H]8O[C@H](CO)[C@@H](O)[C@H](O)[C@H]8O[C@@H]8OC[C@H](O)[C@H](O)[C@H]8OC(=O)C[C@@](C)(O)CC(=O)OC[C@@]7(C)[C@@H]6CC[C@@]5(C)[C@]3(C)CC4)OC[C@H](O)[C@@H]2O)[C@H](O)[C@H](O[C@@H]2OC[C@@H](O)[C@H](O)[C@H]2O)[C@H]1O [Tubeimoside I]	57.2	
C[C@@H]1O[C@@H](O[C@H]2[C@H](O[C@H]3CC[C@@]4(C)[C@@H](CC[C@]5(C)[C@@H]4CC=C4[C@@H]6CC(C)(C)CC[C@]6(C(=O)O[C@@H]6O[C@H](CO[C@@H]7O[C@H](CO)[C@@H](O)[C@H](O)[C@H]7O)[C@@H](O)[C@H](O)[C@H]6O)CC[C@]45C)[C@]3(C)CO)OC[C@H](O)[C@@H]2O)[C@H](O)[C@H](O[C@@H]2O[C@H](CO)[C@@H](O)[C@H](O)[C@H]2O)[C@H]1O [Macranthoidin A]	-0.3	
C[C@@H]1O[C@H]2O[C@H]3[C@@H](OC[C@H](O)[C@@H]3O)OC(=O)[C@]34CCC(C)(C)C[C@H]3C3=CC[C@@H]5[C@@]6(C)C[C@H](O)[C@H](O[C@@H]7O[C@H](CO)[C@@H](O)[C@H](O)[C@H]7O[C@@H]7OC[C@H](OC(=O)C[C@](C)(O)CC(=O)O[C@@H]1[C@@H](O[C@@H]1OC[C@@H](O)[C@H](O)[C@H]1O)[C@H]2O)[C@H](O)[C@H]7O)[C@@](C)(CO)[C@@H]6CC[C@@]5(C)[C@]3(C)C[C@H]4O [Tubeimoside II]	-2.8	
CC1(C)CC[C@]2(C(=O)O)CC[C@]3(C)C(=CC[C@@H]4[C@@]5(C)CC[C@H](O[C@@H]6O[C@H](C(=O)O)[C@@H](O)[C@H](O[C@@H]7OC[C@@H](O)[C@H](O)[C@H]7O[C@@H]7O[C@H](CO)[C@@H](O)[C@H](O)[C@H]7O)[C@H]6O)C(C)(C)[C@@H]5CC[C@]43C)[C@@H]2C1 [Oleanolic acid-3-O-glucosyl(1-2)xylyl(1-3)glucosiduronic acid]	-0.1	
CC(=O)c1ccc2ccccc2c1 [2-Acetonaphthone]	-1.5	
c1cncnc1 [Pyrimidine]	-0.5	
Nc1nc(O)c2[nH]nnc2n1 [8-Azaguanine]	54.4	
C/C=C/C=C/C(=O)O [Potassium sorbate]		1.3
C=C1CCC2(C(C)C)CC12 (centres unmarked) [Sabinene]	-0.5	
C[C@@H](O)CC(=O)O [(R)-3-Hydroxybutanoic acid]		-0.8
C[C@H]1[C@H]2CC[C@H]3[C@@H]4CC=C5C[C@@H](N(C)C)CC[C@]5(C)[C@H]4CC[C@]23CN1C [Conessine]	52.4	
CC(=O)[C@H]1CC[C@H]2[C@@H]3CC=C4C[C@@H](O)CC[C@]4(C)[C@H]3CC[C@]12C [Pregnenolone]	1.3	
C[C@]12CC[C@H]3[C@@H](CC=C4C[C@@H](O)CC[C@@]43C)[C@@H]1CC[C@@H]2C(=O)CO [21-Hydroxypregnenolone]	-0.2	
CC1(C)CC[C@]2(C(=O)O)CC[C@]3(C)C(=CC[C@@H]4[C@@]5(C)CC[C@@H](O)C(C)(C)[C@@H]5CC[C@]43C)[C@@H]2C1 [3-Epioleanolic acid]	-0.6	
OC1OC[C@@H](O)[C@H](O)[C@@H]1O (stereo partly drawn) [D-Lyxose]	-0.4	
C=C1C(=O)[C@]23[C@H](O)[C@H]1CC[C@H]2[C@@]12CO[C@]3(O)[C@@H](O)[C@@H]1C(C)(C)CC[C@@H]2O [Oridonin]	17.2	
C=C1C(=O)[C@@]23[C@@H]4OC5O[C@@]2(O)[C@@H](O)[C@@H]2C(C)(C)CC[C@@H](O)[C@]52[C@@H]3CC[C@@H]14 [ponicidin]	75.9	
C=C1C(=O)[C@@]23[C@H](O)C[C@@H]4C(C)(C)CC[C@H](O)[C@@]4(CO)[C@@H]2CC[C@@H]1[C@H]3O [Kamebakaurin]	-2.9	
CC(C)(CC(=O)O)CC(=O)O [3,3-Dimethylglutaric acid]	-0.3	
C/C=C(/C)C(=O)O[C@@H]1c2c(ccc3ccc(=O)oc23)OC(C)(C)[C@@H]1OC(=O)/C(C)=C\C [(-)-Anomalin]	32.9	
C/C=C(/C)C(=O)OC(C)(C)[C@@H]1Cc2c(ccc3ccc(=O)oc23)O1 [Columbianadin, columbianadin]	107.6	
C/C=C(\C)C(=O)OC1c2c(ccc3ccc(=O)oc23)OC(C)(C)C1OC(=O)/C(C)=C/C (centres unmarked) [Praeruptorin B]	7.3	
Nc1ccccc1C(=O)C[C@@H](N)C(=O)O [D-Kynurenine]	-6.1	
CCCCC/C=C\C/C=C\CCCCCCCC(=O)NCc1ccccc1 [N-Benzyllinoleamide]	40	
CCCCCCCC/C=C\CCCCCCCC(=O)NCc1ccccc1 [N-Benzyloleamide]	56.9	
CCCCCCCCCCCCCCCCCC(=O)NCc1ccccc1 [N-Benzyloctadecanamide]	-0.1	

Reference: publication PMC12431657, “Discovery and mechanistic insights of dibenzoylmethane as a broad spectrum inhibitor of coronavirus” (PLOS Pathogens, 2025)
